Bioassay records (PubChem BioAssay)
Rows were chosen to be rich in hits. Some 3% of all compounds tested hit in one or more screens of this group.
ABHD5-PLIN5 inh = ABHD5-PLIN5 interaction inhibitors, primary screen, cell lysate, split luciferase complementation, luminescence. Perilipin-5 (Homo sapiens) + 1-acylglycerol-3-phosphate O-acyltransferase ABHD5 (Homo …. inhibition, % at 4 µM. Split G. princeps luciferase complementation, 4 h. 360,000 tested, 0.78% active;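 active = inhibition above the mean inhibition across every tested compound plus 3 SD, cut at about 22% in these data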
Target sequence (Q00G26 whole entry, looked up): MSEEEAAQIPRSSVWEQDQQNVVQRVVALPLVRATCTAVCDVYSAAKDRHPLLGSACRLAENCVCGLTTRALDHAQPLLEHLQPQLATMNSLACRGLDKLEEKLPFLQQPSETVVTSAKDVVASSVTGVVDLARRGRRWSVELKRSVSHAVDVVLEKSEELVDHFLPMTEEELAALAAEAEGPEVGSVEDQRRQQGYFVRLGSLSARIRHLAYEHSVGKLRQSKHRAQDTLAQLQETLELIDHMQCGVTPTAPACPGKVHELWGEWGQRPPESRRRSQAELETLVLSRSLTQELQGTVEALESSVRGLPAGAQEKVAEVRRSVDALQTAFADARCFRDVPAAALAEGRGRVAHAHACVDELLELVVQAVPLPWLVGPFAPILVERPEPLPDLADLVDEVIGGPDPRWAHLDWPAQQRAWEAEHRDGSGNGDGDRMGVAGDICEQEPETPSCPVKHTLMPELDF
Target sequence (Q8WTS1 whole entry, looked up): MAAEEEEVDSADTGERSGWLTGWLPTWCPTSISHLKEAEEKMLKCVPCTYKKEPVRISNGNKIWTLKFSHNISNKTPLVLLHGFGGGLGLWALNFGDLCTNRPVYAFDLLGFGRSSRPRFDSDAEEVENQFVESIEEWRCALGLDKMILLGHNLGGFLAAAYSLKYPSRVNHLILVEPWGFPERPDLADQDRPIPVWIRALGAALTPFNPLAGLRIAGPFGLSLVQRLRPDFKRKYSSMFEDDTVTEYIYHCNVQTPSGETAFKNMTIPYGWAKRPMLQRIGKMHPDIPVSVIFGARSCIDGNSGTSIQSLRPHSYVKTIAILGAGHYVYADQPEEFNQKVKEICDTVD
Shn3 3UTR inh = reduction of Shn3 3'UTR firefly luciferase signal, primary screen, Schnurri-3 inhibitor project, cell-based, Clone20 osteoblasts, set 2; inhibition, % at 12.5 µM; 360,000 tested, 0.52% active; Clone20 osteoblast Shn3 3'UTR firefly luciferase, 24 h; AID 588674, 2011;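 active = mean inhibition of at least 75% with every replicate also reaching 75%; inconclusive = mean inhibition at least 75% but some replicate below; inactive = mean inhibition below 75%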
EWS-Fli inh = EWS/Fli-driven NR0B1 reporter inhibitors, primary screen, A673 cells, NR0B1 luciferase, luminescence, MLPCN library | viability-normalised | inhibition, % at 12.6 µM | 350,000 tested, 0.67% active | AID 651661, 2012;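 active = mean inhibition of at least 50% after viability correction, with every replicate also passing that limit; inconclusive = mean reaches 50% but only one of two replicates passes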;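 also: firefly luciferase signal divided by Alamar Blue viability fluorescence both relative to DMSO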
Peg3 promoter = Peg3 promoter-driven luciferase inhibitors, primary screen, cell-based, HeLa, luciferase luminescence; HeLa PEG-Prom luciferase reporter, overnight; inhibition, % at 20 µM; 360,000 tested, 1.7% active;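 active = inhibition of at least 50% at 20 µM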
TRPM1 prom inh = inhibitors of MITF-dependent TRPM1 promoter reporter, primary screen, cell-based, SK-MEL-5, single point, luciferase; SK-MEL-5 TRPM1 promoter luciferase, 24 h; 330,000 tested, 0.83% active; AID 488899, 2010; inhibition, % at 12.5 µM;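 active = mean inhibition across replicates of 60% or more, whatever share of single replicates reaches that level; inconclusive = some that reach 60%, reason not given; inactive = mean inhibition across replicates below 60%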
PAX8 reporter = inhibitors of PAX8-driven TPO luciferase reporter, primary screen, RMG-I cells, single concentration | SteadyGlo, 24 h | inhibition, % at 12.6 µM | 360,000 tested, 1.2% active | AID 652154, 2013;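 active = mean replicate inhibition at least 60% with every replicate also reaching 60%; inconclusive = only one of the two criteria is met; inactive = mean below 60% and not all replicates reaching 60%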;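 also: luciferase light reporting Pax8 driven TPO promoter activity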
Of the large screens only hits and unclear results are named; the others gave an inactive call.

COc1cccc(CN(C)C[C@@H]2OCc3cnnn3CCCC(=O)N([C@@H](C)CO)C[C@@H]2C)c1	none (no result: ABHD5-PLIN5 inh, Shn3 3UTR inh, Peg3 promoter, TRPM1 prom inh, PAX8 reporter)
Nc1nc(Cl)nc2c1ncn2[C@H]1C[C@H](O)[C@@H](CO)O1	Shn3 3UTR inh 88
C/C(=N\NC(=O)c1c(C)nc2ccccn12)c1ccccc1F	none
Cc1ccc(-c2ccc(C(=O)NCc3ccc(Cl)cc3)o2)c2ccccc12	ABHD5-PLIN5 inh 22.4
CN1C(=O)c2cc(NC(=O)Nc3ccccc3)ccc2OC[C@@H]2O[C@H](CC(=O)O)CC[C@H]21	none (no result: ABHD5-PLIN5 inh, Shn3 3UTR inh, Peg3 promoter, TRPM1 prom inh)
COc1ccc2ccccc2c1/C=N/Nc1cccc(C(=O)O)c1	none
CC(C(=O)c1ccc(-c2ccccc2)cc1)[n+]1ccccc1 (stereo not given)	none (no result: EWS-Fli inh)
CNC[C@@H]1Oc2ccc(NC(=O)Nc3ccccc3)cc2CC(=O)N([C@@H](C)CO)C[C@H]1C	none (no result: ABHD5-PLIN5 inh, Shn3 3UTR inh, Peg3 promoter, TRPM1 prom inh)
C[C@@H]1CCCCO[C@@H](CN(C)Cc2ccc(Cl)c(Cl)c2)[C@@H](C)CN([C@@H](C)CO)C(=O)c2cc(NC(=O)Nc3ccc(C(F)(F)F)cc3)ccc2O1	PAX8 reporter 73 (no result: ABHD5-PLIN5 inh, Shn3 3UTR inh, Peg3 promoter, TRPM1 prom inh)
CC(C)C[C@@H](CN1CCCC1CN1C(=S)NC[C@@H]1Cc1ccccc1)N1C[C@H](Cc2ccccc2)N(CC2CCCCC2)C1=S (stereo not given in full)	none (no result: Shn3 3UTR inh, Peg3 promoter, TRPM1 prom inh)
C[C@H]1CCCCO[C@H](CN(C)CC2CCCCC2)[C@@H](C)CN([C@@H](C)CO)C(=O)c2cc(NC(=O)NC3CCCCC3)ccc2O1	none (no result: ABHD5-PLIN5 inh, Shn3 3UTR inh, Peg3 promoter, TRPM1 prom inh)
CN1CCN(C(=O)C[C@H]2CC[C@H]3[C@@H](COc4ccc(NC(=O)C5CCCCC5)cc4C(=O)N3C)O2)CC1	none (no result: ABHD5-PLIN5 inh, Shn3 3UTR inh, Peg3 promoter, TRPM1 prom inh)
COc1ccccc1N1CCN(C(=O)CCCn2c(=S)[nH]c3ccccc3c2=O)CC1	Peg3 promoter 67.9 (no result: TRPM1 prom inh)
CCCNC(=O)N(C)C[C@H]1N[C@@H](CO)[C@@H]1c1ccc(C2=CCCCC2)cc1	PAX8 reporter 102.9 (no result: ABHD5-PLIN5 inh, Shn3 3UTR inh, Peg3 promoter, TRPM1 prom inh)
CC(C)C[C@@H](CN1CCC[C@@H]1CN1C(=S)NC[C@@H]1Cc1ccc(O)cc1)N1C[C@H](Cc2ccc(O)cc2)N(CC2CCCCC2)C1=S	Peg3 promoter 98 (no result: TRPM1 prom inh)
Oc1cc(NCc2ccc(F)cc2)cc2cccnc12	PAX8 reporter 73.2
COCC(=O)Nc1ccc2c(c1)[C@H]1C[C@@H](CC(=O)NCc3cc(F)ccc3F)O[C@@H](CO)[C@H]1O2	none (no result: ABHD5-PLIN5 inh, Shn3 3UTR inh, Peg3 promoter, TRPM1 prom inh)
O=C(NC1CCCCC1)N1CC(=O)N2[C@H](CO)[C@H](c3ccc(-c4cccnc4)cc3)[C@H]2C1	none (no result: ABHD5-PLIN5 inh, Shn3 3UTR inh, Peg3 promoter, TRPM1 prom inh)
CCC(=O)N1CCN(c2ccc(NC(=O)c3ccc([N+](=O)[O-])o3)cc2)CC1	Shn3 3UTR inh inconclusive, EWS-Fli inh 54, Peg3 promoter 106, TRPM1 prom inh 80, PAX8 reporter 90
CCN(CC)CCNC(=O)c1ccc(NC(=O)C2CCN(c3ncnc4sc(C)c(C)c34)CC2)cc1	Peg3 promoter 80 (no result: EWS-Fli inh)
C/C(=N\NC(=O)c1cccc2ccccc12)c1ccccn1	Shn3 3UTR inh 90, TRPM1 prom inh 76, PAX8 reporter 65
Nc1ncnc2c1ncn2[C@H]1C[C@H](O)[C@@H](CO)O1	none (no result: PAX8 reporter)
COc1cccc2sc3cc(C#CC4(O)CCCCC4)ccc3c(=O)c12	Peg3 promoter 89
O=C(c1ccc([N+](=O)[O-])s1)N1CCCc2ccccc21	TRPM1 prom inh 70.5
C/C(=N\NC(=O)c1ccc(Cl)c(Cl)c1)c1ccccn1	Shn3 3UTR inh 91, TRPM1 prom inh 65, PAX8 reporter 63
C[C@H](CO)N1C[C@H](C)[C@@H](CN(C)Cc2ccc(C(F)(F)F)cc2)OCCCC[C@H](C)Oc2ccc(NC(=O)Nc3ccc(C(F)(F)F)cc3)cc2C1=O	none (no result: ABHD5-PLIN5 inh, Shn3 3UTR inh, Peg3 promoter, TRPM1 prom inh)
C[C@@H]1CN([C@@H](C)CO)C(=O)c2cc(NC(=O)Nc3ccc(F)cc3)ccc2O[C@@H]1CN(C)Cc1ccc(C(F)(F)F)cc1	PAX8 reporter 69.9 (no result: ABHD5-PLIN5 inh, Shn3 3UTR inh, Peg3 promoter, TRPM1 prom inh)
CCCC(=O)NC(c1ccc2c(c1)OCO2)c1cc(Cl)c2cccnc2c1O (stereo not given)	Shn3 3UTR inh 87, Peg3 promoter 55 (no result: EWS-Fli inh, PAX8 reporter)
COc1ccccc1NC(=O)N(C)C[C@H]1OCc2ccccc2-c2ccccc2C(=O)N([C@@H](C)CO)C[C@H]1C	none (no result: ABHD5-PLIN5 inh, Shn3 3UTR inh, Peg3 promoter, TRPM1 prom inh)
O=c1[nH]c(C2CCN(S(=O)(=O)c3ccc4c(c3)OCCO4)CC2)nc2c1nnn2Cc1c(F)cccc1Cl	Peg3 promoter 56
CSC1=NC(C)(C)C=C(/C=C/c2ccc(Cl)cc2Cl)N1	none
C/C(=N\NC(=O)c1cc(Br)ccc1O)c1ccccn1	none
Cc1ncc(CN2CCCC(C(=O)Nc3ccc(-c4ccco4)cc3)C2)cn1 (stereo not given)	none (no result: EWS-Fli inh)
COc1ccc2c(CC(=O)OCC(=O)N(C)c3c(N)n(Cc4ccccc4)c(=O)[nH]c3=O)coc2c1	Shn3 3UTR inh 93.9
Cc1ccc(OCC(=O)NC(=S)Nc2ccccn2)c(Br)c1	EWS-Fli inh 51.5
